Source: PubChem BioAssay AID540276 (National Center for Advancing Translational Sciences (NCATS), 2011)
Hit rate of the full screen: of about 300,000 compounds, about 5,400 (1.8%) were called active. A call without a number means that no potency is given here. Roughly 28% stayed inconclusive and do not appear here. Calls follow the shape of the full dose curve; tested in HEK293 cells. Only a selection was taken, and actives are over-represented in it overall.

Test: qHTS for inhibitors of binding or entry into cells for Marburg Virus
Settings: Marburg virus pseudotyped entry inhibition, cell reporter; series mostly up to 37.8 µM
Potency is read from the fitted curve at half-maximal effect.

SMILES	Potency
Cc1cc(S(=O)(=O)N2CCOCC2)ccc1OCC(=O)N1CCOCC1	inactive
CSc1nc(-c2ccccc2)nc(C(Cl)Cl)n1	3.55 µM (active)
Cc1ccc2occ(/C=N/NC(=O)c3ccccc3C)c(=O)c2c1	inactive
Cc1cc(C(=O)NNC(=O)c2cccc(S(=O)(=O)N3CCOCC3)c2)c2ccccc2n1	inactive
COc1cccc(NC(=O)CN(C)S(=O)(=O)c2ccc(C)cc2)c1	inactive
O=C(COc1ccccc1F)NNC(=O)c1ccc(N2CCCCC2)c([N+](=O)[O-])c1	inactive
CCc1ccc(N2CC(C(=O)N3CCCCCC3)CC2=O)cc1 (stereo unspecified)	inactive
Cn1c(Cc2cccc3ccccc23)nnc1SCC(=O)N1CCN(c2cccc(Cl)c2)CC1	12.6 µM (active)
Cc1nc(-c2ccc(F)cc2)c(CC(=O)Nc2cc(S(=O)(=O)N3CCCCC3)ccc2C)s1	inactive
CCCN(CCc1ccccc1)C1CCc2c(O)cccc2C1 (stereo unspecified)	15.8 µM (active)
Cc1c(CCO)c(=O)n(-c2ccccc2)n1S(=O)(=O)c1ccc(F)cc1	inactive
O=C(Nc1cccc(NC(=O)c2ccc(Br)cc2)c1)c1ccccc1	inactive
Fc1ccc(N2CCN(Cc3ccc4c(c3)OCO4)CC2)cc1	inactive
COCCC(=O)N1CCC(Oc2ccc(C(=O)NCc3ccon3)cc2)CC1	inactive
CC(C)(c1ccccc1)c1ccc(OCCN)cc1	inactive
Cc1ccc(OCC(=O)Oc2ccccc2[N+](=O)[O-])cc1	inactive
Cc1ccc(NC(=O)CSc2nc(=O)n(CCN(C)C)c3c2CCCC3)c(C)c1	inactive
CN(C)/N=C/c1cn(-c2ccccc2)nc1-c1cccnc1	inactive
O=C(O)c1cc2c(cc1NC(=O)c1c(F)cccc1Cl)OCCCO2	inactive
COc1ccc(CNC(=O)COC(=O)C2=Cc3ccccc3OC2)cc1	inactive
Cc1c(NC(=O)Nc2cccc([N+](=O)[O-])c2)c(=O)n(-c2ccccc2)n1C	inactive
CC(C=Cc1ccccc1)=NNS(=O)(=O)c1ccc([N+](=O)[O-])cc1	inactive

SMILES	Potency
Cc1ccc(S(=O)(=O)NCC(=O)Nc2ccc3c(c2)OCCO3)cc1	inactive
CC(=O)Nc1ccc(NC(=O)CS(=O)(=O)c2cn(CC(=O)N3CCCCC3)c3ccccc23)cc1	inactive
Cc1cccc(C(=O)N[C@H](C(=O)NCc2cccs2)C(C)C)c1	inactive
Cn1c(CNC(=O)C(C)(C)C)nc2ccccc21	inactive
O=C(OCC(=O)N1CCCCCC1)c1ccc(Br)c(S(=O)(=O)N2CCOCC2)c1	inactive
COc1ccccc1NC(=O)CCC(=O)N1CC(C)Oc2ccc(C)cc21 (stereo unspecified)	inactive
CCc1cccc(C)c1NC(=S)N(CCCN1CCN(C)CC1)Cc1cccs1	10 µM (active)
CC(=O)c1cccc(NC(=O)Nc2ccc(C)cc2)c1	inactive
Cc1cc(N2CCN(Cc3ccc4c(c3)OCO4)CC2)n2ncnc2n1	inactive
CCS(=O)(=O)Nc1ccc(C2=NN(S(=O)(=O)c3ccc(F)cc3)C(c3ccco3)C2)cc1 (stereo unspecified)	18.3 µM (active)
COc1ccc2[nH]c3nc(SCC(=O)NC4CC4)nnc3c2c1	inactive
COCCOC(=O)C1=C(C)NC(=O)CC1c1cc2c(cc1Br)OCO2 (stereo unspecified)	inactive
CC(=O)Oc1ccccc1[C@@H]1OC(=O)c2ccccc2N1C(C)=O	inactive
O=C(NCc1ccncc1)C(=O)NCC1OCCN1S(=O)(=O)c1ccc(Br)cc1 (stereo unspecified)	inactive
CC(CC(=O)Nc1ccc(F)cc1F)S(=O)(=O)c1ccc2c(c1)NC(=O)CO2 (stereo unspecified)	inactive
COc1ccc(CC(=O)Nc2ccc3c(c2)CCC3)cc1S(=O)(=O)N1CCOCC1	inactive
Cc1ccc(C)c(C(C)NC(=O)C2CCCO2)c1 (stereo unspecified)	inactive
Oc1ccccc1N1CCN(C(=S)NCc2ccccc2)CC1	inactive
COCCOC(=O)C1=C(C)OC(N)=C(C#N)[C@H]1c1ccco1	inactive
CCOc1ccc2[nH]c(=O)c(CN(Cc3nnnn3Cc3ccccc3)CC3CCCO3)cc2c1 (stereo unspecified)	inactive
COC1=CC(=O)OC(c2ccc(OC)cc2)C1 (stereo unspecified)	inactive
Nc1ccc2c(c1)C(=Cc1cccnc1)c1ccccc1-2	inactive

SMILES	Potency
CCN(CC(=O)Nc1ccc(OC)cc1)C(=O)c1ccc(=O)n(Cc2ccccc2)n1	inactive
CCOCCCN1C(=O)C2C(C(=O)Nc3ccc(OCC)cc3)C3C=CC2(O3)C1C(=O)NC1CCCCC1 (stereo unspecified)	inactive
CC(=O)c1cc2c(cc1NC(=O)Cn1nc(-c3ccc(F)cc3)ccc1=O)OCO2	10 µM (active)
COc1cccc(N(C(=O)CNC(=O)c2ccco2)C(C(=O)NC2CCCCC2)c2cccnc2)c1 (stereo unspecified)	inactive
CCN(CC)c1ccc(/C=N/Nc2nc(C)cc(=O)[nH]2)cc1	inactive
CC[C@]1(O)C(=O)OCc2c1cc1n(c2=O)Cc2cc3ccccc3nc2-1	0.0251 µM (active)
O=C(CC1SC(N2CCCC2)=NC1=O)Nc1ccc(C(=O)NCCc2ccc(F)cc2)cc1 (stereo unspecified)	inactive
CC(C)c1nc(NC[C@H]2CCCO2)c(C#N)c2c1COC(C)(C)C2	inactive
O=C(CCCCCNC(=O)c1ccccc1)N/N=C/c1ccccc1	inactive
COc1cccc(/C=N/Nc2ncc(C(F)(F)F)cc2Cl)c1O	0.794 µM (active)
N#CCCN(C(=O)COC(=O)c1ccc2c(c1)OCCO2)c1ccccc1	inactive
CC1(C)CC2CC(C)(CN2c2ncnc3ccc(Br)cc23)C1 (stereo unspecified)	6.31 µM (active)
CCC(C)C(=O)Nc1ccccc1N1CCN(c2ccc(F)cc2)CC1 (stereo unspecified)	12.6 µM (active)
COc1ccc(Cl)cc1NS(=O)(=O)c1cccc(C(=O)NC2CCC(O)CC2)c1 (stereo unspecified)	inactive
Cc1ccccc1N1CCN(C(=O)c2cccnc2)CC1	inactive
O=C(c1ccc(Cl)cc1)N1N=C(c2ccccn2)CC1(O)C(F)(F)F (stereo unspecified)	7.94 µM (active)
O=C(NNC(=O)c1ccc(Cl)nc1)c1ccc(Br)cc1	inactive
CN1CCN(c2cc(N3CCNCC3)ccc2[N+](=O)[O-])CC1	5.01 µM (active)
CCN(CC)c1ccc(/C=N/Nc2nc(C)cc(C)n2)c(O)c1	6.51 µM (active)
C/C(=N\NC(=O)Cc1ccc(Br)cc1)c1cccnc1	inactive
O=C(COC(=O)c1c2c(nc3ccccc13)/C(=C\c1cccs1)CCC2)Nc1ccccc1Cl	inactive
Cc1ccc(C(=O)N/C(=C\c2cn(C)c3ccccc23)C(=O)N2CCN(C)CC2)cc1	inactive
